Measurements taken from PubChem BioAssay (Tox21).
Values without a mark were called inactive. The source made the active and inactive calls. Calls follow the shape of the full dose curve.
% is scaled to controls: 0 for no effect and ±100 for the full control effect; potency is read from the fitted curve at half-maximal effect.

These compounds were tested against Acetylcholinesterase (Homo sapiens) (UniProt P22303) (assay: Acetylcholinesterase (AChE) small molecule antagonists: enzyme-based qHTS assay (AID 1347397; also: nearly all actives have a fitted effect of over 55% in size)). Details: Potency: AChE enzyme activity inhibition; outcome: AChE enzyme activity inhibition; series mostly up to 115 µM; activity change, negative = inhibition: at the top concentration.
Chain of Acetylcholinesterase (Homo sapiens) (P22303 whole entry, looked up): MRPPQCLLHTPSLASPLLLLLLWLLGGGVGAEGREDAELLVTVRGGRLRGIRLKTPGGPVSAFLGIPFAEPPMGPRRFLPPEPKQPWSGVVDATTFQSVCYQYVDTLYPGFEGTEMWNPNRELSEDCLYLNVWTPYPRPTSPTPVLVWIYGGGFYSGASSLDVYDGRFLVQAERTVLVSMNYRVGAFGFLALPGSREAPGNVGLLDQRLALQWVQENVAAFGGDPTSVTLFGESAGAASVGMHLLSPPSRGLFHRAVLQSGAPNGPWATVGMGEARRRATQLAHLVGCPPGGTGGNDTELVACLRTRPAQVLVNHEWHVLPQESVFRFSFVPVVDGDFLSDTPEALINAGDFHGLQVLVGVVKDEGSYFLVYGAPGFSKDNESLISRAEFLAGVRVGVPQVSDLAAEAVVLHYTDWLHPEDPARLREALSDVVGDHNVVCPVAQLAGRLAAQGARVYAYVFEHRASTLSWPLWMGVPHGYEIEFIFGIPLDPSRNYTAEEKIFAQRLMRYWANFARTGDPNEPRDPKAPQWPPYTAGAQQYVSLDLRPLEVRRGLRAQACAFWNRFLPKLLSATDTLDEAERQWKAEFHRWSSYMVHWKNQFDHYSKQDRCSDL
Text: National Center for Advancing Translational Sciences [NCATS]
Division of Preclinical Innovation [DPI]
U.S. Environmental Protection Agency [EPA]
National Institutes of Environmental Health Sciences [NIEHS]
National Toxicology Program [NTP]
U.S. Food and Drug Administration [FDA]
Acetylcholinesterase (AChE) is the primary cholinesterase in the body that hydrolyzes a key neurotransmitter, acetylcholine. Inhibition of AChE activity can lead to neurotoxicity. The known inhibitors include organophosphorous pesticides (OP), chemical warfare agents, drugs, and various phytochemicals.
An enzyme-based assay with the recombinant human AChE and Amplite Colormetric acetylcholinesterase assay kit (AAT Bioquest, Sunnyvale, CA) was used to evaluate the chemicals in the Tox21 10K library that inhibit AChE activity. The assay uses 5, 5-dithiobis-(2-nitrobenzoic acid) (DTNB) to quantify the thiocholine produced from the hydrolysis of acetylthiocholine by AChE.
Tox21 Assay Protocol Summary:
For the enzyme-based AChE assay, recombinant human AChE (50 mU/mL) in 4 uL/well was dispensed into black, clear-bottom 1536-well plates using a Multidrop Combi dispenser (Thermo Scientific, MA). Then, 23 nL of compound or DMSO (vehicle control) was transferred into the assay plates by a Pintool Station (Wako Automation, CA). The plates were incubated for 30 min at room temperature, followed by the addition of 4 uL of colorimetric detection cocktail solution (DTNB, acetylthiocholine) into each well using a Flying Reagent Dispenser (Beckman Coulter, CA) and then 10 min incubation at room temperature.
`CCC(Cl)CCC(Cl)C(Cl)CC(Cl)C(Cl)C(Cl)CCl` (stereo not given) was tested, and the “activity change, negative = inhibition” value was -4.77%.
`CO[C@H]1C=CO[C@@]2(C)Oc3c(C)c(O)c4c(O)c(cc(O)c4c3C2=O)NC(=O)/C(C)=C\C=C/[C@H](C)[C@H](O)[C@@H](C)[C@@H](O)[C@@H](C)[C@H](OC(C)=O)[C@@H]1C` was tested, and the “activity change, negative = inhibition” value was 14.9%.
With `CC1=CCC(C(C)C)C=C1` (stereo not given) the “activity change, negative = inhibition” value was 0.0038%.
For `CCCCCCCC/C=C/CCCCCCCC1=NCCN1CCO`, the “activity change, negative = inhibition” value was -0.138%.
With `O=S(=O)(O)c1cc(O)c2ccc(Nc3ccccc3)cc2c1` the “activity change, negative = inhibition” value was -17.4%.
`N=C(N)c1ccc2cc(OC(=O)c3ccc(N=C(N)N)cc3)ccc2c1` was tested, and the outcome was “inactive”.
For `O=[N+]([O-])c1cccc(S(=O)(=O)NCCNS(=O)(=O)c2cccc([N+](=O)[O-])c2)c1`, the “activity change, negative = inhibition” value was -9.74% [at 53 µM].
For `S=C([S-])NCCNC(=S)[S-].[Mn+2]`, the “activity change, negative = inhibition” value was -17.9%.
With `CCN(CC)C(=O)N1CCN(C)CC1` the “activity change, negative = inhibition” value was 0.139% [at 53 µM].
`NS(=O)(=O)Cc1noc2ccccc12` was tested, and the “activity change, negative = inhibition” value was 0.443% [at 53 µM].
For `NC(=O)Nc1ccccc1`, the “activity change, negative = inhibition” value was -0.366%.
In the case of `CCOC(=O)c1ccccc1OC`, the “activity change, negative = inhibition” value is reported as -0.825%.
For `CCCCCCCCCCc1ccccc1`, the “activity change, negative = inhibition” value was 0%.
In the case of `CN(CC1(C)CCCO1)S(=O)(=O)c1ccc(Cl)c(S(N)(=O)=O)c1` (stereo not given), the “activity change, negative = inhibition” value is reported as 0.629% [at 53 µM].
For `CCN(CC)c1cccc(C)c1`, the “activity change, negative = inhibition” value was 0.273%.
`CCN(CC)CCNC(=O)c1cc(Cl)c(N)cc1OC` was tested, and the “activity change, negative = inhibition” value was -8.58% [at 53 µM].
With `O=C(/C=C/c1ccc(O)c(O)c1)O[C@@H]1C[C@](O)(C(=O)O)C[C@@H](O)[C@H]1O` the “activity change, negative = inhibition” value was 3.26%.
`C/C=C/C(=O)CC` showed an activity change, negative = inhibition of 0.0718% [at 23.6 µM].
In the case of `CC(C)(O)c1ccccc1CC[C@@H](SCC1(CC(=O)O)CC1)c1cccc(/C=C/c2ccc3ccc(Cl)cc3n2)c1`, the “activity change, negative = inhibition” value is reported as -0.564% [at 53 µM].
With `CC(S)C(=O)NCC(=O)O` (stereo not given) the “activity change, negative = inhibition” value was 1.39% [at 53 µM].
`N#CCN(CC#N)CCN(CC#N)CC#N` was tested, and the “activity change, negative = inhibition” value was 0.61%.
In the case of `Nc1ccc(C(=O)NCC(=O)O)cc1`, the “activity change, negative = inhibition” value is reported as -0.0289% [at 53 µM].
For `COC(=O)c1ccc(OC)cc1`, the “activity change, negative = inhibition” value was -0.282%.
With `Cc1ccc(OC(=O)c2ccccc2O)cc1` the “activity change, negative = inhibition” value was -0.0182%.
`Cc1cccn2c(=O)c(-c3nnn[nH]3)cnc12` showed an activity change, negative = inhibition of -2.02% [at 23.6 µM].
With `Cc1[nH]c(=O)c(C#N)cc1-c1ccncc1` the Potency was “inactive”.
For `C=CC(=O)OCCn1c(=O)n(CCOC(=O)C=C)c(=O)n(CCOC(=O)C=C)c1=O`, the “activity change, negative = inhibition” value was -1.28%.
`N=C1N=C(N)c2ccccc21` was tested, and the “activity change, negative = inhibition” value was 0.774%.
With `C=CCCCCCCCCCCCC` the “activity change, negative = inhibition” value was 0.684%.
With `CCNC(=O)NCCCOc1cccc(CN2CCCCC2)c1` the “activity change, negative = inhibition” value was -7.73% [at 53 µM].
For `O=C1C=CC(=O)N1c1cccc(N2C(=O)C=CC2=O)c1`, the “activity change, negative = inhibition” value was -23.5%.
For `N#CCCOCCC#N`, the “activity change, negative = inhibition” value was 0.546%.
With `CC(=O)CCC1=C(C)CCCC1(C)C` the “activity change, negative = inhibition” value was -3.44%.
With `OCc1cc(C(O)CNCCCCCCOCCCCc2ccccc2)ccc1O` (stereo not given) the “activity change, negative = inhibition” value was -2.48% [at 53 µM].
With `CO[C@@H]1COCC[C@@H]1N[C@@H]1CC[C@@](C(=O)N2CCc3ncc(C(F)(F)F)cc3C2)(C(C)C)C1` the “activity change, negative = inhibition” value was 0.886%.
For `CN1CCCC(n2nc(Cc3ccc(Cl)cc3)c3ccccc3c2=O)CC1` (stereo not given), the Potency was 27.5 µM (active).
With `C[C@@H](O)[C@H]1C(=O)N2C(C(=O)O)=C(S[C@@H]3CN[C@H](CNS(N)(=O)=O)C3)[C@H](C)[C@H]12` the “activity change, negative = inhibition” value was -0.0057% [at 53 µM].
`C[N+](C)(CCOc1ccccc1)Cc1cccs1` was tested, and the “activity change, negative = inhibition” value was 0.27% [at 53 µM].
`CCCC(=O)OC/C=C(\C)CCC=C(C)C` was tested, and the “activity change, negative = inhibition” value was 0.388%.
In the case of `CC(=O)Nc1ccc(S(N)(=O)=O)cc1`, the “activity change, negative = inhibition” value is reported as 0.66%.
